hgDAF12 agonist: H. glycines DAF-12 receptor agonists, primary screen, cell-based, luminescence, HEK293, GAL4 fusion, UAS-luciferase. Nuclear hormone receptor DAF-12 (Heterodera glycines), GAL4 fusion. HEK293 GAL4-hgDAF12 UAS-luciferase reporter, agonist luminescence; normalized to butyrate control. activation, % at 6.8 µM. hit rate 1.8% among 370,000;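 active = activation above a cutoff set at the mean of all screened compounds plus 3 SD, cut at about 10% in these data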;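 note: 0% = DMSO wells and 100% = sodium butyrate wells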
esBAF inh: Bmi1 luciferase reporter increase in mESCs, primary screen, esBAF inhibitor project, mouse ES cells, Bmi1 luciferase knock-in, single point; AID 602393, 2012; 24 h; 100% = twice the neutral-well signal; reporter increase, % at 12.5 µM; hit rate 2% among 350,000; in the data active = activation above about 40%; inconclusive = no clear call, values can overlap the other calls;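 note: 0% = median of the plate's neutral control wells and 100% = double that signal; a rise in the Bmi1 reporter signal indicates esBAF inhibition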
ssDAF-12 act: S. stercoralis DAF-12 nuclear receptor activators, primary screen, cell-based, luminescence, HEK293, GRIP1 co-expression, lit1-tk-luc; AID 652126, 2013; activation, % at 6.8 µM; HEK293 ssDAF-12/GRIP1 lit1-tk-luc reporter; % of 3 µM dafachronic acid response; Nuclear hormone receptor DAF-12 (Strongyloides stercoralis); hit rate 1% among 370,000;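 active = activation above the mean over all tested compounds plus 3 SD, cut at about 0.9% in these data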;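 note: 0% = DMSO-only wells and 100% = 3 µM delta7-dafachronic acid wells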
Wnt act: Wnt/beta-catenin pathway activators, primary screen, cell-based, plate reader, single point; hit rate 1.2% among 300,000; AID 743398, 2014; Wnt/beta-catenin reporter cell assay, activator; activation, % at 9.35 µM; in the data active = activation above about 30%, passing the limit was not always enough; inconclusive = no clear call, values can overlap the other calls;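 note: 0% = neutral control wells and 100% = positive control wells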
hcDAF12 agonist: H. contortus DAF-12 nuclear receptor activators, primary screen, cell-based, luminescence, HEK293, lit1-tk-luc reporter; HEK293 hcDAF-12 lit1-tk-luc reporter; 0% DMSO, 100% Δ7-dafachronic acid; activation, % at 6.8 µM; hit rate 1.4% among 370,000;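 active = activation above the mean of all tested compounds plus 3 SD, cut at about 5.5% in these data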;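 note: 100% = response to 3 µM Δ7-dafachronic acid high control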
DAX1 StAR inh: DAX1 (NR0B1) inhibitors on StAR promoter, primary screen, cell-based, luminescence, SF-1 (NR5A1), full-length DAX-1; hit rate 1.1% among 370,000; inhibition, % at 6.8 µM; HEK293T StAR-luciferase reporter, SF-1/DAX-1 repression relief;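 active = inhibition above the mean over all tested compounds plus 3 SD, cut at about 3.6% in these data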;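 note: 0% = DAX-1 cells with DMSO and 100% = cells lacking DAX-1 with DMSO; higher inhibition means more luminescence from relief of DAX-1 repression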
LXRb hcDAF ctr: LXR agonists, Gal4 luciferase reporter, confirmation, counter-screen for hcDAF-12 agonist project, cell-based, luminescence, HEK293, H. contortus campaign; activation, % at 6.8 µM; 3,400 tested, under 10 active; HEK293 Gal4-LXR tk-luc reporter, 24 h; normalized: DMSO 0%, positive control 100%; shares compounds with hcDAF12 agonist; AID 743027, 2013;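 active = mean percent activation of the reporter above a cutoff set as the average over tested compounds plus their standard deviation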
Target sequence (P55055 whole entry, looked up, the tested form may be a part): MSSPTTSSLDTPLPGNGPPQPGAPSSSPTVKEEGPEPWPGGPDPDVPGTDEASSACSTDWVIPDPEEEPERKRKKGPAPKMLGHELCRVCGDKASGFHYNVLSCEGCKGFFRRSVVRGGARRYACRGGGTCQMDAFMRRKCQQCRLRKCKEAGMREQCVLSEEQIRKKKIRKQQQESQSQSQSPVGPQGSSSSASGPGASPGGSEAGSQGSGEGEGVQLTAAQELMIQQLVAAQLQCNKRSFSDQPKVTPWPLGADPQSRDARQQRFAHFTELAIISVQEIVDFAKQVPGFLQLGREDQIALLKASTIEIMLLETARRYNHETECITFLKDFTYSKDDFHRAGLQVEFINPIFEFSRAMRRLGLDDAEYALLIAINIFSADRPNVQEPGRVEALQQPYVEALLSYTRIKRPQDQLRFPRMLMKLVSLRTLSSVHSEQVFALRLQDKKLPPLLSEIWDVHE
hcDAF12 conf: H. contortus DAF-12 receptor agonists, confirmation, cell-based, luminescence, HEK293, lit1-tk-luc, triplicate | HEK293 hcDAF-12 lit1-tk-luc reporter; % of Δ7-dafachronic acid response | hit rate 61% among 3,400 | AID 743032, 2013 | shares compounds with hcDAF12 agonist | activation, % at 6.8 µM;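 active = mean activation across triplicate tests above the threshold derived from the earlier primary screen, cut at about 5.5% in these data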;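 note: 0% = DMSO only wells and 100% = 3 µM Δ7-dafachronic acid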
Numbers without * were called inactive. A selection: hits, their analogues and other compounds. The true share with any hit is near 4.2%.

CC(/C=C/C=C/c1ccccc1)=N\NC(=O)c1cccnc1 was read as hgDAF12 agonist 6, ssDAF-12 act -1, Wnt act 4, hcDAF12 agonist 0 and DAX1 StAR inh -1.
For COc1ccc(S(=O)(=O)N[C@H]2CC[C@@H](CC(=O)NCc3ccccc3F)O[C@H]2CO)cc1 the results were esBAF inh 1.
For O=C(C[C@H]1C[C@@H]2c3cc(NC(=O)Nc4ccccc4F)ccc3O[C@@H]2[C@@H](CO)O1)NC1CCCC1 the results were esBAF inh 15.
For C/C(N)=C(/C#N)C(=O)CSc1nnc(SCc2ccc(Cl)cc2)s1 the results were hgDAF12 agonist -1, ssDAF-12 act -1, Wnt act 1, hcDAF12 agonist -2 and DAX1 StAR inh -4.
For COc1cc(/C=N/Nc2ccc3ccccc3c2)ccc1OC(=O)c1ccco1 the results were hgDAF12 agonist 5, ssDAF-12 act 0, Wnt act -3, hcDAF12 agonist 6.8*, DAX1 StAR inh 0, LXRb hcDAF ctr 0 and hcDAF12 conf 7.5*.
For O=C(Nc1nc(-c2ccc(F)c(F)c2)cs1)c1ccc(OCC2CCCO2)cc1 (stereo unspecified) the results were hgDAF12 agonist -2, ssDAF-12 act -1, Wnt act -10, hcDAF12 agonist -1 and DAX1 StAR inh 0.
`COc1ccc(C)c2sc(=NC(=O)c3ccccc3)n(C)c12` gave hgDAF12 agonist 3, esBAF inh 51*, ssDAF-12 act 0, Wnt act inconclusive, hcDAF12 agonist 10*, DAX1 StAR inh 2, LXRb hcDAF ctr 2 and hcDAF12 conf 13*.
`O=C(/C=C/Nc1ccc(F)cc1)c1cccs1` gave hgDAF12 agonist 12*, esBAF inh 7, ssDAF-12 act 1.7*, hcDAF12 agonist 11*, DAX1 StAR inh 4.5*, LXRb hcDAF ctr 2 and hcDAF12 conf 18*.
`Cc1cccc(C)c1NC(=O)CN1C(=O)C2CC=CCC2C1=O` (stereo unspecified) gave hgDAF12 agonist 0, esBAF inh -5, ssDAF-12 act -2, Wnt act 0, hcDAF12 agonist 1 and DAX1 StAR inh -1.
Screening O=C(NCC1CCCO1)c1cc2cc(F)ccc2[nH]1 (stereo unspecified) returned hgDAF12 agonist 2, esBAF inh 40, ssDAF-12 act 0, Wnt act 3, hcDAF12 agonist 7.1*, DAX1 StAR inh 0, LXRb hcDAF ctr 0 and hcDAF12 conf 4.
For CO[C@@H]1CN(C)C(=O)c2ccc(NS(C)(=O)=O)cc2OC[C@@H](C)N(CC2CCCCC2)C[C@H]1C the results were esBAF inh -1.
For Brc1ccc(/C=N/Nc2ccc3ccccc3n2)cc1 the results were hgDAF12 agonist 7, esBAF inh inconclusive, ssDAF-12 act 0, hcDAF12 agonist 5 and DAX1 StAR inh 2.
For COc1ccccc1C#Cc1cnc2c(c1)C(=O)N([C@@H](C)CO)C[C@H](C)[C@@H](CN(C)C)O2 the results were esBAF inh -1.
`COc1ccc(OC)c(C(=O)COC(=O)c2cccnc2Cl)c1` gave hgDAF12 agonist 3, esBAF inh 0, ssDAF-12 act -1, Wnt act -1, hcDAF12 agonist 0 and DAX1 StAR inh 0.
O=C(NCc1ccc(Cl)cc1Cl)Nc1ccccc1 was read as hgDAF12 agonist 7, ssDAF-12 act -1, Wnt act 46*, hcDAF12 agonist 7.4*, DAX1 StAR inh 1, LXRb hcDAF ctr 0 and hcDAF12 conf 4.
For Cc1cc2ccccn2c1C(=O)Nc1ccc(Cl)cc1 the results were hgDAF12 agonist 10, ssDAF-12 act 0, Wnt act 7, hcDAF12 agonist 8.8*, DAX1 StAR inh 1, LXRb hcDAF ctr 1 and hcDAF12 conf 9.4*.
`CC(=O)c1ccc(OCc2cc(C(=O)N(C)C3CCOC3)no2)cc1` (stereo unspecified) gave hgDAF12 agonist 11*, esBAF inh 61*, ssDAF-12 act 1, Wnt act 25, hcDAF12 agonist 7.1*, DAX1 StAR inh 4.0*, LXRb hcDAF ctr 1 and hcDAF12 conf 6.8*.
`O=C(C[C@@H]1C[C@H]2c3cc(NC(=O)C4CCC4)ccc3O[C@H]2[C@@H](CO)O1)NCCc1ccccc1` gave esBAF inh -5.
O=C1NC(=O)C(CC(=O)N(Cc2cccs2)C2(C(=O)NC3CCCC3)CCCCC2)N1 (stereo unspecified) was read as hgDAF12 agonist -1, ssDAF-12 act -1, hcDAF12 agonist 8.7*, DAX1 StAR inh 0, LXRb hcDAF ctr 0 and hcDAF12 conf 0.
O=C(Nc1ccccc1)Nc1cccc(Cl)c1Cl was read as hgDAF12 agonist 6, esBAF inh 60*, ssDAF-12 act -1, hcDAF12 agonist 7.3*, DAX1 StAR inh 0, LXRb hcDAF ctr 0 and hcDAF12 conf 2.
`COc1ccc(-c2nnc(SC(C)C(=O)NNC(=O)c3ccc(C)cc3)o2)cc1` (stereo unspecified) gave hgDAF12 agonist 0, ssDAF-12 act -1, hcDAF12 agonist -1 and DAX1 StAR inh 0.
For COc1ccc(N2CC(O)=C(c3nc(-c4ccccc4)cs3)C2=N)cc1 the results were hgDAF12 agonist 2, esBAF inh 0, ssDAF-12 act -1, Wnt act -1, hcDAF12 agonist 1 and DAX1 StAR inh 0.
COc1ccc(CNC(=O)C(=O)c2cn(CC(=O)N3CCCC3)c3ccccc23)cc1 was read as hgDAF12 agonist 1, esBAF inh 26, ssDAF-12 act 0, Wnt act 2, hcDAF12 agonist 7.2*, DAX1 StAR inh 0, LXRb hcDAF ctr 0 and hcDAF12 conf 3.
CC(=O)n1nc(-c2ccccc2)cc1-c1ccccc1 was read as hgDAF12 agonist 12*, ssDAF-12 act 1.6*, Wnt act 64*, hcDAF12 agonist 14*, DAX1 StAR inh 1, LXRb hcDAF ctr 1 and hcDAF12 conf 16*.

High-throughput results: PubChem, several laboratories
